Where “and” joins values, the source holds several entries; their conditions need not be identical. Equal values may be shown once. Screen size: about 5,500 compounds; about 2,000 (36%) were called active. Another 18% or so got no clear call; they are omitted. No stated cut-off is given here; in the data, active means normalized growth mostly below about 0.91 (no sharp cut-off); inconclusive means no clear call, values can overlap the other calls; inactive means mostly above about 0.92. The list shows a part of the results. Some compounds were tested as several samples or in several runs, with calls that do not always agree.
Assay: chemical genetic growth profiling, strain panel (AID 1159580);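 further: tested at 20 µM; growth read once vehicle control cultures reached saturation at 30 °C; 1 = growth at the plate median or of vehicle wells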
Settings: growth OD

Measured: normalized growth

CC(C)COCC(CN(Cc1ccccc1)c1ccccc1)N1CCCC1 (stereo not given)
active: S. cerevisiae deletion strains, locus YKR001C, strain vps1, stronger effect = lower value 0.793 | S. cerevisiae deletion strains, locus YLR058C, strain SHM2, stronger effect = lower value 0.858 | S. cerevisiae deletion strains, locus YLR262C, strain YPT6, stronger effect = lower value 0.59 | S. cerevisiae deletion strains, locus YLR342W, strain FKS1 (second series), stronger effect = lower value 0.707 | S. cerevisiae deletion strains, locus YLR418C, strain cdc73, stronger effect = lower value 0.698 | S. cerevisiae deletion strains, locus YML032C, strain rad52, stronger effect = lower value 0.904 | S. cerevisiae deletion strains, locus YMR223W, strain ubp8, stronger effect = lower value 0.894 | S. cerevisiae deletion strains, locus YNL067W, strain RPL9B, stronger effect = lower value 0.843 | S. cerevisiae deletion strains, locus YNL153C, strain GIM3, stronger effect = lower value 0.823 | S. cerevisiae deletion strains, locus YNL233W, strain BNI4, stronger effect = lower value 0.781 | S. cerevisiae deletion strains, locus YNR052C, strain pop2, stronger effect = lower value 0.887 | S. cerevisiae deletion strains, locus YOL006C, strain TOP1, stronger effect = lower value 0.242 | S. cerevisiae deletion strains, locus YPL055C, strain LGE1, stronger effect = lower value 0.653 | S. cerevisiae deletion strains, locus YPR163C, strain tif3, stronger effect = lower value 0.792 | S. cerevisiae strains, strain wild type, stronger effect = lower value 0.878
0.798 (active) and 1.01 (inactive): S. cerevisiae deletion strains, locus YJR075W, strain HOC1, stronger effect = lower value
inactive: S. cerevisiae deletion strains, locus YKL009W, strain mrt4, stronger effect = lower value 0.935 | S. cerevisiae deletion strains, locus YKL068W, stronger effect = lower value 0.989 | S. cerevisiae deletion strains, locus YKL085W, strain MDH1 (second series), stronger effect = lower value 0.979 | S. cerevisiae deletion strains, locus YKL085W, strain MDH1, stronger effect = lower value 0.979 | S. cerevisiae deletion strains, locus YKL160W, strain elf1, stronger effect = lower value 1.02 | S. cerevisiae deletion strains, locus YKL190W, strain CNB1, stronger effect = lower value 0.923 | S. cerevisiae deletion strains, locus YKR026C, strain gcn3, stronger effect = lower value 1.03 | S. cerevisiae deletion strains, locus YKR091W, strain srl3, stronger effect = lower value 1.02 | S. cerevisiae deletion strains, locus YLL001W, strain dnm1, stronger effect = lower value 1.03 | S. cerevisiae deletion strains, locus YLL026W, stronger effect = lower value 1.02 | S. cerevisiae deletion strains, locus YLL041C, strain sdh2, stronger effect = lower value 1.05 | S. cerevisiae deletion strains, locus YLR027C, strain aat2, stronger effect = lower value 1.01 | S. cerevisiae deletion strains, locus YLR039C, strain RIC1, stronger effect = lower value 0.705 | S. cerevisiae deletion strains, locus YLR102C, strain apc9, stronger effect = lower value 0.989 | S. cerevisiae deletion strains, locus YLR113W, strain HOG1, stronger effect = lower value 1.01 | S. cerevisiae deletion strains, locus YLR221C, strain rsa3, stronger effect = lower value 0.996 | S. cerevisiae deletion strains, locus YLR258W, strain gsy2, stronger effect = lower value 1.03 | S. cerevisiae deletion strains, locus YLR262C, strain YPT6 (second series), stronger effect = lower value 1.01 | S. cerevisiae deletion strains, locus YLR268W, strain sec22, stronger effect = lower value 0.935 | S. cerevisiae deletion strains, locus YLR320W, strain mms22, stronger effect = lower value 0.948 | S. cerevisiae deletion strains, locus YLR330W, strain CHS5, stronger effect = lower value 0.95 | S. cerevisiae deletion strains, locus YLR342W, strain FKS1, stronger effect = lower value 1 | S. cerevisiae deletion strains, locus YLR357W, strain rsc2, stronger effect = lower value 1.01 | S. cerevisiae deletion strains, locus YLR370C, strain arc18, stronger effect = lower value 1.04 | S. cerevisiae deletion strains, locus YLR371W, strain rom2, stronger effect = lower value 0.961 | S. cerevisiae deletion strains, locus YLR384C, strain iki3, stronger effect = lower value 1.03 | S. cerevisiae deletion strains, locus YML016C, strain PPZ1, stronger effect = lower value 0.973 | S. cerevisiae deletion strains, locus YML120C, strain ndi1, stronger effect = lower value 1.05 | S. cerevisiae deletion strains, locus YML124C, strain tub3, stronger effect = lower value 0.989 | S. cerevisiae deletion strains, locus YMR058W, strain fet3, stronger effect = lower value 0.997 | S. cerevisiae deletion strains, locus YMR078C, strain ctf18, stronger effect = lower value 0.986 | S. cerevisiae deletion strains, locus YMR125W, strain sto1, stronger effect = lower value 1.03 | S. cerevisiae deletion strains, locus YMR129W, stronger effect = lower value 1.02 | S. cerevisiae deletion strains, locus YMR205C, strain PFK2, stronger effect = lower value 1.02 | S. cerevisiae deletion strains, locus YMR231W, strain pep5, stronger effect = lower value 1.04 | S. cerevisiae deletion strains, locus YMR307W, strain GAS1, stronger effect = lower value 0.726 | S. cerevisiae deletion strains, locus YNL071W, strain lat1, stronger effect = lower value 1.03 | S. cerevisiae deletion strains, locus YNL128W, strain TEP1, stronger effect = lower value 0.981 | S. cerevisiae deletion strains, locus YNL175C, strain NOP13, stronger effect = lower value 1 | S. cerevisiae deletion strains, locus YNL183C, strain NPR1, stronger effect = lower value 0.935 | S. cerevisiae deletion strains, locus YNL197C, strain WHI3, stronger effect = lower value 1.02 | S. cerevisiae deletion strains, locus YNL209W, strain ssb2, stronger effect = lower value 1.03 | S. cerevisiae deletion strains, locus YNL224C, strain SQS1, stronger effect = lower value 1.01 | S. cerevisiae deletion strains, locus YNL248C, strain rpa49, stronger effect = lower value 1.02 | S. cerevisiae deletion strains, locus YNL250W, strain rad50, stronger effect = lower value 0.957 | S. cerevisiae deletion strains, locus YNL271C, strain bni1, stronger effect = lower value 0.992 | S. cerevisiae deletion strains, locus YNL298W, strain CLA4, stronger effect = lower value 0.994 | S. cerevisiae deletion strains, locus YNL307C, strain MCK1, stronger effect = lower value 0.965 | S. cerevisiae deletion strains, locus YNL322C, strain KRE1 (second series), stronger effect = lower value 1.06 | S. cerevisiae deletion strains, locus YNL322C, strain KRE1, stronger effect = lower value 1 | S. cerevisiae deletion strains, locus YNR049C, strain mso1, stronger effect = lower value 1.02 | S. cerevisiae deletion strains, locus YOL012C, strain htz1 0.611 | S. cerevisiae deletion strains, locus YOL147C, strain pex11, stronger effect = lower value 0.989 | S. cerevisiae deletion strains, locus YOR001W, strain rrp6, stronger effect = lower value 1.01 | S. cerevisiae deletion strains, locus YOR061W, strain CKA2, stronger effect = lower value 0.93 | S. cerevisiae deletion strains, locus YOR069W, strain VPS5, stronger effect = lower value 0.983 | S. cerevisiae deletion strains, locus YOR070C, strain gyp1, stronger effect = lower value 1.02 | S. cerevisiae deletion strains, locus YOR080W, strain dia2, stronger effect = lower value 1.06 | S. cerevisiae deletion strains, locus YOR083W, strain WHI5 (second series), stronger effect = lower value 1.03 | S. cerevisiae deletion strains, locus YOR083W, strain WHI5, stronger effect = lower value 0.967 | S. cerevisiae deletion strains, locus YOR106W, strain vam3, stronger effect = lower value 1.03 | S. cerevisiae deletion strains, locus YOR136W, strain idh2, stronger effect = lower value 0.954 | S. cerevisiae deletion strains, locus YOR144C, strain elg1, stronger effect = lower value 0.99 | S. cerevisiae deletion strains, locus YOR184W, strain ser1, stronger effect = lower value 0.888 | S. cerevisiae deletion strains, locus YOR231W, strain MKK1, stronger effect = lower value 0.982 | S. cerevisiae deletion strains, locus YOR265W, strain rbl2, stronger effect = lower value 1.02 | S. cerevisiae deletion strains, locus YOR270C, strain vph1, stronger effect = lower value 0.972 | S. cerevisiae deletion strains, locus YOR290C, strain snf2, stronger effect = lower value 1.02 | S. cerevisiae deletion strains, locus YOR316C, strain cot1, stronger effect = lower value 0.979 | S. cerevisiae deletion strains, locus YPL051W, strain arl3, stronger effect = lower value 0.99 | S. cerevisiae deletion strains, locus YPL078C, strain atp4, stronger effect = lower value 1.04 | S. cerevisiae deletion strains, locus YPL106C, strain sse1, stronger effect = lower value 1.06 | S. cerevisiae deletion strains, locus YPL240C, strain hsp82, stronger effect = lower value 1.02 | S. cerevisiae deletion strains, locus YPL241C, strain CIN2, stronger effect = lower value 0.98 and 1 | S. cerevisiae deletion strains, locus YPL256C, strain CLN2, stronger effect = lower value 0.98 | S. cerevisiae deletion strains, locus YPR119W, strain clb2, stronger effect = lower value 0.989 | S. cerevisiae deletion strains, locus YPR141C, strain kar3, stronger effect = lower value 0.984 | S. cerevisiae deletion strains, locus YPR167C, strain met16, stronger effect = lower value 0.988 | S. cerevisiae deletion strains, strain wtn01, stronger effect = lower value 0.912
